Measurements from the supplement of paper PMC9262897, “Low-cost anti-mycobacterial drug discovery using engineered E. coli” (Nature Communications, 2022).
Structures can show the parent of a compound that is named as a salt. ± gives the standard deviation of the averaged measurements.

Assays:
Assay in all cases: growth (OD600 after 10 h); higher = more growth (less inhibition)
[1] = tested on: E. coli TESEC Alr+ wild-type control; details: compound 0.1 mM; raw OD600 reference: median of DMSO wells 0.241, cell-free background 0.041
Method: (§1)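 TESEC Mtb Alr E. coli, or the Alr+ wild-type control, in 384-well plates with Prestwick library compounds at 0.1 mM and 1% DMSO, across arabinose induction levels of 1E3 to 1E7 nM. Growth is read as OD600 after 10 h at 37 °C in triplicate biological replicates.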

[2] = tested on: E. coli TESEC Mtb Alr; details: compound 0.1 mM
Method: as §1

[3] = tested on: E. coli TESEC Mtb Asd; details: compound 0.1 mM
Method: (§2)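 TESEC E. coli strains in which the native enzyme is deleted and replaced by arabinose-inducible Mtb Asd, DapB, CysH or TrpD, each grown in its selective medium. Strains were screened against the Prestwick library at 0.1 mM and 1% DMSO in 384-well format at low and high arabinose induction. Growth is read as OD600 after 10 h in triplicate.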

[4] = tested on: E. coli TESEC Mtb DapB; details: compound 0.1 mM
Method: as §2

[5] = tested on: E. coli TESEC Alr+ wild-type control; details: compound 0.1 mM; raw OD600 reference: median of DMSO wells 0.49, cell-free background 0.052
Method: (§3)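 TESEC Mtb Alr E. coli (ΔaraC ΔtolC ΔentC Δalr ΔdadX, arabinose-inducible Mtb Alr) or the Alr+ wild-type control strain, grown in defined M9-fructose medium without D-alanine in 96-well plates with Prestwick library compounds at 0.1 mM and 1% DMSO. Low Alr induction is 0.1 µM arabinose and high induction is 10 mM arabinose.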

[6] = tested on: E. coli TESEC Mtb Alr; details: compound 0.1 mM; remark: listed apart in the source
Method: as §3

[7] = arabinose 1000 nM, raw OD600 reference: median of DMSO wells 0.294, cell-free background 0.041
[8] = arabinose 10000 nM, raw OD600 reference: median of DMSO wells 0.264, cell-free background 0.041
[9] = arabinose 100000 nM, raw OD600 reference: median of DMSO wells 0.201, cell-free background 0.041
[10] = arabinose 1000000 nM, raw OD600 reference: median of DMSO wells 0.193, cell-free background 0.041
[11] = arabinose 10000000 nM, raw OD600 reference: median of DMSO wells 0.146, cell-free background 0.041
[12] = arabinose induction (level): High, raw OD600 reference: median of DMSO wells 0.331, cell-free background 0.041
[13] = arabinose induction (level): Low, raw OD600 reference: median of DMSO wells 0.417, cell-free background 0.041
[14] = arabinose induction (level): High, raw OD600 reference: median of DMSO wells […], cell-free background 0.041
[15] = arabinose induction (level): Low, raw OD600 reference: median of DMSO wells 0.227, cell-free background 0.041
[16] = arabinose 100 nM, raw OD600 reference: median of DMSO wells 0.413, cell-free background 0.052
[17] = arabinose 10000000 nM, raw OD600 reference: median of DMSO wells […], cell-free background 0.052

| Compound | growth [1] | growth [2, 7] | growth [2, 8] | growth [2, 9] | growth [2, 10] | growth [2, 11] | growth [3, 12] | growth [3, 13] | growth [4, 14] | growth [4, 15] | growth [5] | growth [6, 16] | growth [6, 17] |
| --- | --- | --- | --- | --- | --- | --- | --- | --- | --- | --- | --- | --- | --- |
| Oc1ncnc2[nH]ncc12 [Allopurinol] | 0.234 ± 0.0068 | 0.283 ± 0.013 | 0.241 ± 0.0057 | 0.189 ± 0.019 | 0.172 ± 0.0073 | 0.141 ± 0.0016 | 0.449 ± 0.032 | 0.435 ± 0.038 | 0.216 ± 0.019 | 0.234 ± 0.016 | 0.53 ± 0.078 | 0.41 ± 0.013 | 0.34 ± 0.015 |
| CC(=O)O[C@H]1C[C@@H]2CC[C@@H]3[C@H](CC[C@@]4(C)[C@H]3C[C@H]([N+]3(C)CCCCC3)[C@@H]4OC(C)=O)[C@@]2(C)C[C@@H]1N1CCCCC1 [Vecuronium bromide] | 0.0818 ± 0.00093 | 0.0791 ± 0.0015 | 0.0482 ± 0.00074 | 0.07643 ± 0.00021 | 0.0518 ± 0.0023 | 0.07727 ± 0.00072 | 0.136 ± 0.0039 | 0.124 ± 0.0035 | 0.172 ± 0.019 | 0.216 ± 0.022 | 0.23 ± 0.013 | 0.396 ± 0.0098 | 0.0791 ± 0.0096 |
| CC(C(=O)O)c1ccc2c(c1)Cc1cccnc1O2 (stereo not drawn) [Pranoprofen] | 0.238 ± 0.0049 | 0.302 ± 0.013 | 0.271 ± 0.0097 | 0.192 ± 0.016 | 0.193 ± 0.0053 | 0.133 ± 0.0031 | 0.315 ± 0.03 | 0.367 ± 0.0097 | 0.192 ± 0.008 | 0.198 ± 0.013 | 0.4398 ± 0.0017 | 0.415 ± 0.0046 | 0.316 ± 0.012 |
| Nc1ccc(S(N)(=O)=O)cc1 [Sulfanilamide] | 0.249 ± 0.008 | 0.302 ± 0.011 | 0.2715 ± 0.0023 | 0.248 ± 0.014 | 0.205 ± 0.0051 | 0.142 ± 0.0052 | 0.318 ± 0.027 | 0.446 ± 0.0081 | 0.217 ± 0.022 | 0.263 ± 0.038 | 0.507 ± 0.044 | 0.388 ± 0.033 | 0.386 ± 0.0053 |
| Nc1nnc(-c2cccc(Cl)c2Cl)c(N)n1 [Lamotrigine] | 0.14 ± 0.0084 | 0.206 ± 0.028 | 0.203 ± 0.0052 | 0.216 ± 0.014 | 0.21 ± 0.0054 | 0.179 ± 0.0078 | 0.236 ± 0.025 | 0.168 ± 0.019 | 0.213 ± 0.015 | 0.132 ± 0.0074 | 0.46 ± 0.021 | 0.413 ± 0.029 | 0.386 ± 0.029 |
| CC(CCc1ccccc1)NCC(O)c1ccc(O)c(C(N)=O)c1 (stereo not drawn) [Labetalol hydrochloride] | 0.191 ± 0.006 | 0.246 ± 0.015 | 0.24 ± 0.011 | 0.174 ± 0.011 | 0.1371 ± 0.0012 | 0.137 ± 0.0031 | 0.26 ± 0.015 | 0.407 ± 0.046 | 0.186 ± 0.0091 | 0.209 ± 0.017 | 0.467 ± 0.024 | 0.413 ± 0.0048 | 0.321 ± 0.016 |
| CC(C)NCC(O)c1cc(O)cc(O)c1 (stereo not drawn) [Metaproterenol sulfate, orciprenaline sulfate] | 0.247 ± 0.0097 | 0.291 ± 0.0065 | 0.268 ± 0.01 | 0.2 ± 0.03 | 0.185 ± 0.011 | 0.144 ± 0.0048 | 0.283 ± 0.046 | 0.346 ± 0.019 | 0.177 ± 0.013 | 0.183 ± 0.015 | 0.635 ± 0.09 | 0.411 ± 0.011 | 0.352 ± 0.029 |
| COc1ccccc1OCC(O)CN1CCN(CC(=O)Nc2c(C)cccc2C)CC1 (stereo not drawn) [Ranolazine] | 0.207 ± 0.0059 | 0.309 ± 0.036 | 0.285 ± 0.0092 | 0.155 ± 0.012 | 0.178 ± 0.0088 | 0.135 ± 0.0073 | 0.171 ± 0.014 | 0.342 ± 0.085 | 0.174 ± 0.023 | 0.226 ± 0.021 | 0.471 ± 0.068 | 0.4233 ± 0.0032 | 0.301 ± 0.014 |
| Nc1c2c(nc3ccccc13)CCCC2O (racemic) [Hydroxytacrine maleate (R,S)] | 0.227 ± 0.0038 | 0.264 ± 0.028 | 0.257 ± 0.0076 | 0.202 ± 0.025 | 0.176 ± 0.0061 | 0.144 ± 0.0023 | 0.218 ± 0.012 | 0.257 ± 0.034 | 0.203 ± 0.018 | 0.205 ± 0.015 | 0.612 ± 0.088 | 0.4 ± 0.0077 | 0.352 ± 0.0099 |
| CN1CCc2c(c3ccccc3n2Cc2ccccc2)C1 [Mebhydroline 1,5-naphtalenedisulfonate] | 0.175 ± 0.0028 | 0.218 ± 0.0081 | 0.267 ± 0.012 | 0.199 ± 0.02 | 0.133 ± 0.0032 | 0.157 ± 0.005 | 0.179 ± 0.014 | 0.278 ± 0.055 | 0.187 ± 0.017 | 0.207 ± 0.0028 | 0.4471 ± 0.0035 | 0.404 ± 0.0065 | 0.261 ± 0.034 |
| C[C@@](Cc1ccc(O)c(O)c1)(NN)C(=O)O [Carbidopa] | 0.225 ± 0.0049 | 0.292 ± 0.024 | 0.118 ± 0.0053 | 0.228 ± 0.048 | 0.0919 ± 0.00096 | 0.193 ± 0.0067 | 0.283 ± 0.11 | 0.357 ± 0.04 | 0.159 ± 0.016 | 0.173 ± 0.018 | 0.499 ± 0.048 | 0.375 ± 0.014 | 0.257 ± 0.012 |
| CCN1C(=O)NC(c2ccccc2)C1=O (stereo not drawn) [Ethotoin] | 0.244 ± 0.0096 | 0.304 ± 0.008 | 0.254 ± 0.0063 | 0.191 ± 0.009 | 0.187 ± 0.006 | 0.142 ± 0.0016 | 0.434 ± 0.031 | 0.446 ± 0.014 | 0.217 ± 0.01 | 0.243 ± 0.051 | 0.448 ± 0.012 | 0.4121 ± 0.0041 | 0.353 ± 0.017 |
| CC(C)(C)NC[C@H](O)COc1cccc2c1CCCC2=O [(-) -Levobunolol hydrochloride] | 0.227 ± 0.022 | 0.295 ± 0.0092 | 0.253 ± 0.0095 | 0.189 ± 0.0065 | 0.1733 ± 0.0014 | 0.141 ± 0.0056 | 0.401 ± 0.085 | 0.428 ± 0.059 | 0.203 ± 0.0036 | 0.221 ± 0.019 | 0.613 ± 0.048 | 0.403 ± 0.013 | 0.334 ± 0.0023 |
| O=C(Nc1ccccc1)OCC(CN1CCCCC1)OC(=O)Nc1ccccc1 (stereo not drawn) [Diperodon hydrochloride] | 0.193 ± 0.0045 | 0.249 ± 0.0066 | 0.259 ± 0.0044 | 0.231 ± 0.037 | 0.0876 ± 0.0038 | 0.154 ± 0.0081 | 0.235 ± 0.019 | 0.345 ± 0.065 | 0.2 ± 0.0073 | 0.223 ± 0.038 | 0.405 ± 0.02 | 0.426 ± 0.0081 | 0.243 ± 0.028 |
| COc1cc(NC(C)CCCN)c2ncccc2c1 (stereo not drawn) [Primaquine diphosphate] | 0.0466 ± 0.00081 | 0.0463 ± 0.00081 | 0.04143 ± 0.00031 | 0.0508 ± 0.0023 | 0.043 ± 0.00026 | 0.0577 ± 0.0019 | 0.0857 ± 0.0065 | 0.0611 ± 0.0046 | 0.122 ± 0.092 | 0.0664 ± 0.0032 | 0.267 ± 0.025 | 0.38 ± 0.018 | 0.08 ± 0.024 |
| Nc1nc2n[nH]nc2c(=O)[nH]1 [Azaguanine-8] | 0.21 ± 0.0092 | 0.241 ± 0.0083 | 0.194 ± 0.0047 | 0.239 ± 0.0079 | 0.143 ± 0.0028 | 0.132 ± 0.009 | 0.397 ± 0.01 | 0.42 ± 0.044 | 0.235 ± 0.032 | 0.26 ± 0.084 | 0.3656 ± 0.0032 | 0.409 ± 0.026 | 0.245 ± 0.16 |
